Source: the supplement of paper PMC10338343
± gives the standard deviation.

What follows are sequences tested on MILI (PIWIL2) piRISC loaded with piRNA #1 (26 nt) (assay: pre-steady-state target cleavage rate (min^-1); guide: piRNA #1 5'p-UGAGGUAGUAGGUUGUAUAGUAUCCA; MIWI and MILI are mouse PIWI proteins and EfPiwi is from a freshwater sponge; tags in brackets are library labels; higher = faster piRNA-guided slicing of the target). Conditions: auxiliary factor: 500 nM mouse GTSF1.
Procedure, shortened: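 Cleave-'n-Seq: a transcribed, DNA-blocked target RNA library (0.1 nM) was mixed with 1 nM active affinity-purified piRISC carrying one synthetic guide, with or without 500 nM GTSF1 partner protein, in HEPES–potassium acetate buffer at 33 °C for 0–8 or 0–960 min. Uncleaved targets were sequenced and normalised to depth and to weakly complementary targets. Three trials were pooled, and k3 was capped at 0.0001 min^-1. The pre-steady-state cleavage rate came from a burst-and-steady-state fit.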

Sequence	pre-steady-state target cleavage rate
GGAGACCAUACUAUACAACCUAGUACCACA	0.00768 ± 0.0041
GGAGACCUAUCUAUACAAACUACUACCUCA	0.171 ± 0.015
GGAGACCUUAGUAAACAACCUACUACCUCA	0.0245 ± 0.0059
GGAGACCUAACUAUACAUCCUUCUACCUCA	0.0117 ± 0.0069
GGAGAGGAUACUUUAGAACCUACUACCUCA	0.153 ± 0.0078
GGAGACCUAUCUAUAGAACCUACUACGUCA	0.0269 ± 0.0089
GGAGUGGAUACUAAACAACCUACUAGCUCA	0.0437 ± 0.0085
GGAGACCUUACUAUACAACCUACUUCGUCA	0.0614 ± 0.015
GGAGACCUAUGAUUACAACCUACUAACCUCA	0.0091 ± 0.0025
GGAGACGUAACUAUACAACCUACUACCUCA	0.166 ± 0.018
GGAGACCUAUGAAUACAACAUACUACCUCA	0.00332 ± 0.0021
GGAGACCUAAGUAUACAACCUACUACCACA	0.0885 ± 0.012
GGAGAGGAUACUAUAGAACCUACAACCUCA	0.00427 ± 0.0024
GGAGACCUAACUAUACAACCUACUAGCACA	0.00779 ± 0.0065
GGAGACCUAUGAUAUGUAACCUACUACCUCA	0.017 ± 0.0038
GGAGACCUAUGAUAUGAACCUACUAUCUCA	< 0.0001
GGAGACCAUACUAAACUACCUACUACCUCA	0.142 ± 0.013
GGAGACCUUCUAUACAACCUACUACCUCA	0.0879 ± 0.016
GGAGAGGAUACUAUAGUUCCUACUACCUCA	0.18 ± 0.015
GGAGACCUAACAAUACAACCUACUACCUGA	0.0637 ± 0.022

Sequence	pre-steady-state target cleavage rate
GGAGACCUAUCUAUACAACGUACAACCUCA	0.0149 ± 0.0048
GGAGACCAUACUAUACUACCUACUAGCUCA	0.0939 ± 0.017
GGAGACCUAACUAUAGCAACCUACUACCUCA	0.0973 ± 0.023
GGAGACCUUACAAAACAACCUACUACCUCA	0.00897 ± 0.0036
GGAGACCUAUGAUAACAACCUACUACCUCA [g2:g16:cont:t1A]	0.00406 ± 0.003
GGAGACCUAUCUAUACAACCUUCUACGUCA	0.00428 ± 0.003
GGAGACCUUACUAUACAACCAACUUCCUCA	0.00396 ± 0.0024
GGAGACCUAACAAUACAACCUAGUACCUCA	0.00888 ± 0.0052
GGAGACCUAUCUAUACAACCUACUACCUAA	0.0733 ± 0.0096
GGAGACCUAUGAUAACAACCUACUACCUGCA	0.00443 ± 0.0033
GGAGACCUAUGUAUUCUACCUACUACCUCA	0.0111 ± 0.0026
GGAGUGGAUACAAUUCAACCUACUACCUCA	0.178 ± 0.0092
GGAGACCUUACUAUUCAACGUACUACCUCA	0.0187 ± 0.0035
GGAGACCUAUGAUUACAACCUCACUACCUCA	0.00291 ± 0.0027
GGAGACCUAACUAUACAACCUACAUACCUCA	0.0941 ± 0.018
GGAGACCUAUGAUAUGAAACUACUACCUCA	< 0.0001
GGAGACCUAACUAUACAACCUAGCUACCUCA	0.0209 ± 0.008
GGAGACCUAUGUAUACAACCUACUACCUGCA	0.0635 ± 0.011
GGAGACGUUACUAUUCAACCUACUACCUCA	0.168 ± 0.011
